Results on 13 compounds are retold here after PubChem BioAssay (NCI).

Test in all cases: NCI-60 one-dose screen, 48 h (100 = growth as untreated, 0 = no growth, -100 = all killed)
What all share (conditions): 10 µM unless noted

Test [1] deals with SK-MEL-2 melanoma.
For test [2], the system named is EKVX NSCLC.
Test [3] relates to SN12C renal.
The test system of test [4] is UO-31 renal.
In test [5] the test system is TK-10 renal.
For test [6], the system named is ACHN renal.
For test [7], the system named is A498 renal.
Test [8] deals with CCRF-CEM leukemia.
Test [9] concerns MOLT-4 leukemia.
Test [10] deals with SR leukemia.

About 83,000 compounds went through this panel and 20% of them were active in at least one assay; those are over-represented in the sample as a whole.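 Percent growth is the endpoint: 0 to 100 indicates growth inhibition (40 means 60% inhibition), 0 means no net growth, and negative values indicate cell death.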 A number with no mark means an inactive call. Calls of active or inactive are those of the source. How the source made its calls: active means growth percent below 10; inactive means the rest.

Take `O=C1C(Cl)=C(NCCCN(CCCNC2=C(Cl)C(=O)c3ccccc3C2=O)C2=C(Cl)C(=O)c3ccccc3C2=O)C(=O)c2ccccc21`: the growth in test [1] is 79.4%; in test [2], 80%; in test [3], 4.16% (active); in [4], 58.1%; in test [5], 146%; in [6] it was 74.6%. Besides, the growth is 100% in [7], 34.6% in [8], 31.6% in test [9] and 2.55% (active) in [10].

Regarding `Cc1ccc(C(=O)/C(=C/c2ccc([N+](=O)[O-])cc2)S(=O)Cc2ccccc2)cc1` (stereo not given), the growth in test [1] is 57.9%; in [2], 30.3%; in test [3], -41.1% (active); in [4], -83.7% (active); in test [5], 6.85% (active); in test [6], -52.8% (active). The growth was 41% in test [7], 6.67% (active) in [8], 1.79% (active) in [9] and 0.101% (active) in test [10].

On to `CC(=O)c1c(OCC#N)ccc2c(C)cc(=O)oc12`, for which the growth in test [1] is 95.6%; in test [2], 105%; in test [3], 102%; in [4] it was 114%; in test [5], 118%; in test [6] it was 99.8%. In addition, the growth is 101% in test [7], 105% in test [8], 101% in test [9] and 87.1% in test [10].

Consider `CC(=O)OC[C@]12CC[C@@H](c3cn(Cc4ccc(Cn5cc([C@@H]6CC[C@]7(COC(C)=O)CC[C@]8(C)[C@H](CC[C@@H]9[C@@]%10(C)CC[C@H](OC(C)=O)C(C)(C)[C@@H]%10CC[C@]98C)[C@@H]67)nn5)cc4)nn3)[C@@H]1[C@H]1CC[C@@H]3[C@@]4(C)CC[C@H](OC(C)=O)C(C)(C)[C@@H]4CC[C@@]3(C)[C@]1(C)CC2`, for which the growth in test [1] was 97%; in test [2] it was 104%; in test [3] it was 106%; in [4], 90.7%; in test [5], 95.1%; in [6] it was 97.1%. Also, the growth was 105% in test [7], 102% in test [8], 97.1% in [9] and 98% in [10].

For `COc1cc2c(cc1OC)C(Sc1ccc(Cl)cc1)c1c(nc(N)c(C#N)c1N)O2` (stereo not given), the growth in test [1] is -21.1% (active); in test [2], 1.68% (active); in [3], 1.66% (active); in test [4], -36.3% (active); in [5], -12.6% (active); in [6] it was -66.9% (active). Further, the growth in test [7] is 66.4%; in test [8], -7.67% (active); in [9], 0.994% (active); in test [10] it was -13.3% (active).

For the compound `Nc1c(C(=O)Nc2ccccc2Cl)sc2nc3c(cc12)CN(Cc1ccccc1)CC3`, the growth in [1] was 95.6%; in test [2], 93%; in test [3], 101%; in [4], 99.7%; in test [5], 98.5%; in test [6] it was 104%. Moreover, the growth is 85.4% in test [7], 91.7% in [8], 89.6% in test [9] and 87.1% in [10].

With `N#Cc1nc(-c2ccccc2)oc1S(=O)(=O)NCC(c1ccc(Cl)cc1)N1CCCCC1` (stereo not given), the growth is 72.2% in test [1]; 106% in [2]; 65.6% in test [3]; 65.5% in test [4]; 112% in test [5]; 82.7% in [6]. Moreover, the growth was 102% in test [7], 1.94% (active) in test [8], 1.32% (active) in test [9] and 12.2% in test [10].

Consider `CCOC(=O)c1c(C(F)(F)F)n([O-])c2ccc(Cl)cc2[n+]1=O`, for which the growth in [1] is -57.2% (active); in test [2], -8.8% (active); in test [3], -21.4% (active); in test [4], -44.3% (active); in [5], -92.7% (active); in test [6], -97.8% (active). In addition, the growth in test [7] was -76.4% (active); in test [8], -45.7% (active); in test [9] it was -48.5% (active); in test [10] it was -33.6% (active).

In the case of `COc1ccc2oc(=O)cc(-c3c(C#N)c(N)n4nc(N)c(C#N)c4c3C#N)c2c1`, the growth in test [1] was 91.7%; in test [2], 100%; in [3], 103%; in test [4], 94.4%; in [5] it was 90.4%; in test [6] it was 101%. Further, the growth in test [7] was 113%; in [8] it was 106%; in [9], 86%; in test [10], 115%.

As for `N#Cc1c(-c2ccc(F)cc2)nc(N=Nc2c(O)[nH]c3ccccc23)nc1N1CCOCC1`, the growth is 105% in test [1]; 77.6% in test [2]; 30.4% in test [3]; 60.4% in [4]; 65.4% in test [5]; 65.5% in test [6]. In addition, the growth in test [7] is 80.8%; in test [8], 77.4%; in test [9], 95.3%; in [10], 88.2%.

For `CC(=O)Nc1ccc2c(c1)Cc1cc(F)ccc1-2`, the growth in test [1] is 94.8%; in [2], 104%; in test [3] it was 107%; in [4], 56.8%; in test [5], 104%; in [6] it was 104%. Moreover, the growth in test [7] is 73.2%; in test [8] it was 99.1%; in test [9] it was 89.4%; in test [10], 87.5%.

Regarding `COc1ccc(-c2nnc(N3CCN(C(=O)CN4CCN(c5ccc(OC)cc5)CC4)CC3)nc2-c2ccc(OC)cc2)cc1`, the growth in test [1] is -63.6% (active); in [2], 41.5%; in test [3], -72.7% (active); in test [4], -64.4% (active); in [5], 28.6%; in [6] it was 54.6%. In addition, the growth is 98.1% in test [7], -50.7% (active) in [8], -54.2% (active) in [9] and -54.2% (active) in [10].

Turning to `O=C(CCCCCCCCC(=O)Nc1cccc(C2=NCCN2)c1)Nc1cccc(C2=NCCN2)c1`, the growth was 99.8% in test [1]; 105% in [2]; 81.6% in [3]; 96.3% in test [4]; 92.4% in test [5]; 112% in test [6]. Further, the growth in [7] is 93.5%; in [8] it was 98%; in test [9], 89.4%; in test [10] it was 65.5%.
